The supplement of paper PMC6411743
± gives the standard deviation of the averaged measurements. Targets with the largest changes are over-represented here; the source holds about 6,200 in all.

Compound: Nc1ncnc2c1ncn2[C@@H]1O[C@H](COP(=O)(O)OP(=O)(O)NP(=O)(O)O)[C@@H](O)[C@H]1O [adenylyl imidodiphosphate]
Test: NP40-soluble protein abundance relative to vehicle (solubility fold change) (ratio); higher = more soluble protein in presence of AMP-PNP
Procedure, shortened: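 Jurkat crude lysate (Dounce-homogenised) was treated with eight concentrations from 0.1 to 10 mM for 10 min at room temperature, then 3 min at 37 °C. It was solubilised with 0.8% NP40 and benzonase (60 min, 4 °C) and ultracentrifuged, and the supernatant was TMT-labelled for LC-MS/MS. Intensities were vsn-normalised, and the value is the fold change against the NP40-processed vehicle per replicate, from three independent experiments.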

Sequence of UniProt Q9NPB8 (Q9NPB8 whole entry, one chain of several): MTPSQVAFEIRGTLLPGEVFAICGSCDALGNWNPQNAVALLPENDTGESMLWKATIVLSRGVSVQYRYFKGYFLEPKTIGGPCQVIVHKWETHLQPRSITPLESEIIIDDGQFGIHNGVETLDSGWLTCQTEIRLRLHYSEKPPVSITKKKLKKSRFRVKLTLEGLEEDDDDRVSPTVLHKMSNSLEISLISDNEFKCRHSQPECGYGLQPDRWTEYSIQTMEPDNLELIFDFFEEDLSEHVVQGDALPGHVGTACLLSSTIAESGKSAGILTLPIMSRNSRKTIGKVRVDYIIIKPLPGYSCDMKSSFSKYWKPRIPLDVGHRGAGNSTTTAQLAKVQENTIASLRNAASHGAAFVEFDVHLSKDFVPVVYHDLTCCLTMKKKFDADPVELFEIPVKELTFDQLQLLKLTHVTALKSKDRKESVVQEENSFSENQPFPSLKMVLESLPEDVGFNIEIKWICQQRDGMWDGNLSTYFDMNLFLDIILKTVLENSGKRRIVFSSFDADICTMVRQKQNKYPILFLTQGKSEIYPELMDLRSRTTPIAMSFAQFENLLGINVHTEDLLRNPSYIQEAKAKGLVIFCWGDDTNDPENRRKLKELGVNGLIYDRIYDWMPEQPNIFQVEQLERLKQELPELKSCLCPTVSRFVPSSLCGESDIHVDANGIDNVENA
Sequence of UniProt Q9H0J9 (Q9H0J9 whole entry): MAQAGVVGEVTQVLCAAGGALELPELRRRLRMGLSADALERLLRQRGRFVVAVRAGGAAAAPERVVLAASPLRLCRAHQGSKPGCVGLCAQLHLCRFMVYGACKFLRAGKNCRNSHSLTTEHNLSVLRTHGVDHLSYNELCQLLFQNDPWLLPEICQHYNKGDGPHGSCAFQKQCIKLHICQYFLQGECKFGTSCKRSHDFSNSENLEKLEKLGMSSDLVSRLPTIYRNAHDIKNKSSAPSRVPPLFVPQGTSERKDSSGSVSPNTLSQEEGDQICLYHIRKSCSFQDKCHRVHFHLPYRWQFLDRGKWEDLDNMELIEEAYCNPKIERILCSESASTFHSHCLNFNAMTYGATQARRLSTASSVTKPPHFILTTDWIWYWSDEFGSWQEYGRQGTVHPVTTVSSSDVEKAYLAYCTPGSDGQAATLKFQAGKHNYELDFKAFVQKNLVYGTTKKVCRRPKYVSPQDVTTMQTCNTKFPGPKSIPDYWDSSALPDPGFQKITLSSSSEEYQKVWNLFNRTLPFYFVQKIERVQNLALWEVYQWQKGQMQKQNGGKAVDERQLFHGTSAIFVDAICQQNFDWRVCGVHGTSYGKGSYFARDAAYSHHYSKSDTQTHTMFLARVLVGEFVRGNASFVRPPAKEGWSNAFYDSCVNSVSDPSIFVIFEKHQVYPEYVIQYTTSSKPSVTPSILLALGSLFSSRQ
Sequence of UniProt Q9H1D9 (Q9H1D9 whole entry): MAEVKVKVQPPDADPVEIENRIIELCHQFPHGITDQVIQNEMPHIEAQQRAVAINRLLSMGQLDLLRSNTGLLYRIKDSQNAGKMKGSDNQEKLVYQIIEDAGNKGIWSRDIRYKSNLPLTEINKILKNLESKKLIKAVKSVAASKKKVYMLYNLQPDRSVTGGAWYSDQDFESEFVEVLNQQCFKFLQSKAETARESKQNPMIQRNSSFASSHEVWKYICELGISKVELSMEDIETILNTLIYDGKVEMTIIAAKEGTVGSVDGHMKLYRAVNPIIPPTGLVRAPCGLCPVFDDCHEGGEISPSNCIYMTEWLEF
Sequence of UniProt Q9P2I0 (Q9P2I0 whole entry): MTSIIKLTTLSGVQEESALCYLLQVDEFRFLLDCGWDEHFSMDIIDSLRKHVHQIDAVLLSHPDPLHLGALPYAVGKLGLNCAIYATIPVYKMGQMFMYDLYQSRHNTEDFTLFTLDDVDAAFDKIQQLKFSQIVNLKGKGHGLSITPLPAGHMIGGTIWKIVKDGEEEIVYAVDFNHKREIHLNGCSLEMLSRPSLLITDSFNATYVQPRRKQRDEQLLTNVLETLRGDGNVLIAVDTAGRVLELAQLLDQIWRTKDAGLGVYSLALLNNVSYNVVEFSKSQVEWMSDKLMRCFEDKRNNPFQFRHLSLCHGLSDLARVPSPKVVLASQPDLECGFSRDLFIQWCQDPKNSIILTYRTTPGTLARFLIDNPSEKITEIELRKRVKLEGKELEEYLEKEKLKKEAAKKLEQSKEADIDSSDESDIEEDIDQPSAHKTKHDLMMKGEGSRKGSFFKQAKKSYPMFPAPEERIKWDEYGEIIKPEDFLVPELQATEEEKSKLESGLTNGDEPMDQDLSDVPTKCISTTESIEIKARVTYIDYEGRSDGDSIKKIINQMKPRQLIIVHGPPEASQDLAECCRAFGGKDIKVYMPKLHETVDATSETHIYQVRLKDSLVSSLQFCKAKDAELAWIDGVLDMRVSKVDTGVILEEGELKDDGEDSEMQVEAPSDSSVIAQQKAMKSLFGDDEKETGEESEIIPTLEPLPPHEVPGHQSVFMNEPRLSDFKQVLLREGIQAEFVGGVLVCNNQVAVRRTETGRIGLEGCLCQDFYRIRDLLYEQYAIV
Sequence of UniProt Q9H668 (Q9H668 whole entry): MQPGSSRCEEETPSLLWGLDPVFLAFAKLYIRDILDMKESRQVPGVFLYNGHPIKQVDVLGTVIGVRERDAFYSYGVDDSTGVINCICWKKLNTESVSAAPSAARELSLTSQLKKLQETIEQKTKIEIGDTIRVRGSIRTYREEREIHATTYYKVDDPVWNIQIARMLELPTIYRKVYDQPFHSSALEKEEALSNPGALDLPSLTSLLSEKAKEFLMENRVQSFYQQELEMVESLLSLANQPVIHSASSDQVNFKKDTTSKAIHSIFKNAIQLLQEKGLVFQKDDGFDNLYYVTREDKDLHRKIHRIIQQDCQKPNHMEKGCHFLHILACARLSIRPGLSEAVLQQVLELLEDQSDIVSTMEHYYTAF
Sequence of UniProt Q9UMZ2 (Q9UMZ2 whole entry): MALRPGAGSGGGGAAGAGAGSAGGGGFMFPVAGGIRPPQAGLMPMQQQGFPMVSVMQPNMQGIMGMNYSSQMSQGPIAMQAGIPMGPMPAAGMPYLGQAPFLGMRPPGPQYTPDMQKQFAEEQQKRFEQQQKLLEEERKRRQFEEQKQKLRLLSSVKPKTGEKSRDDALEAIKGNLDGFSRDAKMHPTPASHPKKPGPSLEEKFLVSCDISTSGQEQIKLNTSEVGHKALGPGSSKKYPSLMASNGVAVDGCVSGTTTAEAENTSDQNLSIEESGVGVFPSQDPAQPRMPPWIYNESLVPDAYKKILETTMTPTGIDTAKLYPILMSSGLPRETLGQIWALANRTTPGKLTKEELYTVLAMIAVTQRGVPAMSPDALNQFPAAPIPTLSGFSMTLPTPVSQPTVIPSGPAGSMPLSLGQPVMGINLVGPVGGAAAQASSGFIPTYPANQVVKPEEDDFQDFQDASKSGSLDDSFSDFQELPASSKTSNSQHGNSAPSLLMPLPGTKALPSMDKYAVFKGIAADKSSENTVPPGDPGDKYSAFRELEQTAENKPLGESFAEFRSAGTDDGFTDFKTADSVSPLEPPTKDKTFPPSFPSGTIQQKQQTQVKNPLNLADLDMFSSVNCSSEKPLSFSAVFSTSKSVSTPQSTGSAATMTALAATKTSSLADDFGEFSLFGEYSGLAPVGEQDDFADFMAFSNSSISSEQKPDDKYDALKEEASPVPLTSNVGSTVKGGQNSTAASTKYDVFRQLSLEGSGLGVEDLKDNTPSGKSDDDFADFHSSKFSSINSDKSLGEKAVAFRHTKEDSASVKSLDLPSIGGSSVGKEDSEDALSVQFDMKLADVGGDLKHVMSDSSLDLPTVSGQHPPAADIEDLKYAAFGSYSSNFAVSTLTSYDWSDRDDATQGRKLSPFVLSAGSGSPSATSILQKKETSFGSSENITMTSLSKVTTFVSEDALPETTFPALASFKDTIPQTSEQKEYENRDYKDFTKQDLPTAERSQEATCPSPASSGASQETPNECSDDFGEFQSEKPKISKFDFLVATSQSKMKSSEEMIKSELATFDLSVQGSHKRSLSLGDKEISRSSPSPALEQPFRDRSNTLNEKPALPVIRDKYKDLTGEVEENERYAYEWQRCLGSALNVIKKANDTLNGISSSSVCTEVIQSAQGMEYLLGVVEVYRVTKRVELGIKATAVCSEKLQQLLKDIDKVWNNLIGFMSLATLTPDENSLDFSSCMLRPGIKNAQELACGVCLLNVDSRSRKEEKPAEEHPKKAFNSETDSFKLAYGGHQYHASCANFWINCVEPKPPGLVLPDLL
Sequence of UniProt Q9Y5J1 (Q9Y5J1 whole entry): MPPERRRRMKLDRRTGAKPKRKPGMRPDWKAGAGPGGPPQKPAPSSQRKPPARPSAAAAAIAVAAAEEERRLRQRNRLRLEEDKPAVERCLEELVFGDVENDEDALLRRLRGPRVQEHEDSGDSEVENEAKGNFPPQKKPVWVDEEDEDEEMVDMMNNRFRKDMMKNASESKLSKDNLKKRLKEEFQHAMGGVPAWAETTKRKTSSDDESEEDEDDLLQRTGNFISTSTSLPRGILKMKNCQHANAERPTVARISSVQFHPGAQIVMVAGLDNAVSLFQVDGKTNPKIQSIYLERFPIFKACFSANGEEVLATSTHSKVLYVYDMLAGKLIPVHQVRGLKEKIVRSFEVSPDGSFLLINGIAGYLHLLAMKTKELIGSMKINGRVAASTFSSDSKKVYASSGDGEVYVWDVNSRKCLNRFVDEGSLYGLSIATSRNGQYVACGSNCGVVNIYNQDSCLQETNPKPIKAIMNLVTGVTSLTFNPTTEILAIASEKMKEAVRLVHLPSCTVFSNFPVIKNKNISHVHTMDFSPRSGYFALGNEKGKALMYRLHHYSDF
Sequence of UniProt Q99436 (Q99436 whole entry): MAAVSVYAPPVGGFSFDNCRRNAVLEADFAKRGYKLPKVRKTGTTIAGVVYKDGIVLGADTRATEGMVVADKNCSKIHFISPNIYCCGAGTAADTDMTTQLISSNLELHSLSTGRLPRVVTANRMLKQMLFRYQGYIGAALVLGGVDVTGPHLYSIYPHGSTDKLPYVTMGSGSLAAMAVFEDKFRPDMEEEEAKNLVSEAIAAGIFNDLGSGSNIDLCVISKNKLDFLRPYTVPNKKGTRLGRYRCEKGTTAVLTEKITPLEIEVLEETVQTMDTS

Target	NP40-soluble protein abundance (concentration: 1mM)	NP40-soluble protein abundance (concentration: 2mM)	NP40-soluble protein abundance (concentration: 4mM)	NP40-soluble protein abundance (concentration: 6mM)	NP40-soluble protein abundance (concentration: 8mM)	NP40-soluble protein abundance (concentration: 10mM)
UniProt Q9Y520|Q9Y520-5|Q9Y520-7|E7EPN9|Q9Y520-4	1.1 ± 0.013	1.2 ± 0.092	1.2 ± 0.05	1.25 ± 0.12	1.29 ± 0.14	1.41 ± 0.17
UniProt Q9NPG3|Q9NPG3-2	1.01 ± 0.013	1.05 ± 0.037	1.07 ± 0.021	1.06 ± 0.034	1.06 ± 0.022	1.09 ± 0.067
PARP12 (UniProt Q9H0J9)	0.982 ± 0.046	0.946 ± 0.042	1.01 ± 0.022	0.991 ± 0.015	1.04 ± 0.029	1.01 ± 0.023
NIPSNAP1 (UniProt Q9BPW8)	0.94 ± 0.05	0.873 ± 0.075	0.943 ± 0.028	0.954 ± 0.08	1.02 ± 0.036	0.948 ± 0.021
UniProt Q96P48|Q96P48-3	0.968 ± 0.022	0.896 ± 0.14	0.983 ± 0.07	0.903 ± 0.059	0.955 ± 0.066	0.882 ± 0.062
UniProt Q9H0A0|Q9H0A0-2|A0A087WV29	1.47 ± 0.19	1.5 ± 0.19	1.62 ± 0.21	1.66 ± 0.17	1.79 ± 0.25	1.8 ± 0.17
UniProt Q9Y320|Q9Y320-2	0.936 ± 0.038	0.89 ± 0.056	0.918 ± 0.036	0.952 ± 0.048	0.962 ± 0.04	0.95 ± 0.039
UniProt Q9UIG0|Q9UIG0-2	1.04 ± 0.048	1.08 ± 0.055	1.11 ± 0.046	1.23 ± 0.074	1.3 ± 0.11	1.45 ± 0.16
PSMB7 (UniProt Q99436)	0.946 ± 0.04	0.909 ± 0.061	0.906 ± 0.057	0.928 ± 0.086	0.918 ± 0.081	0.9 ± 0.13
UniProt Q9HCJ0|Q9HCJ0-2	1.043 ± 0.0013	1.033 ± 0.0035	1.01 ± 0.013	1.01 ± 0.022	1 ± 0.016	1.02 ± 0.02
UniProt Q9NPB8|H0Y565	1.01 ± 0.017	1.05 ± 0.034	1.02 ± 0.015	0.999 ± 0.033	0.9977 ± 0.0075	1.02 ± 0.019
YBX2 (UniProt Q9Y2T7)	1.02 ± 0.029	1.06 ± 0.013	1.02 ± 0.018	1.01 ± 0.029	1.01 ± 0.036	1.038 ± 0.0094
UniProt Q9H6A9|Q9H6A9-2	1.01 ± 0.016	1.02 ± 0.027	0.98826 ± 0.00019	0.989 ± 0.028	0.9847 ± 0.0089	0.9795 ± 0.0059
CPSF2 (UniProt Q9P2I0)	1.01 ± 0.016	1 ± 0.053	1.03 ± 0.027	1.03 ± 0.061	1.05 ± 0.035	1.07 ± 0.055
UniProt Q9H668	0.991 ± 0.028	0.97 ± 0.028	0.985 ± 0.027	0.995 ± 0.018	0.985 ± 0.044	0.963 ± 0.024
CISD1 (UniProt Q9NZ45)	1 ± 0.047	1.04 ± 0.046	1 ± 0.04	0.992 ± 0.039	1.02 ± 0.0018	0.968 ± 0.051
NARS2 (UniProt Q96I59)	0.955 ± 0.032	0.904 ± 0.033	0.927 ± 0.036	1 ± 0.048	1 ± 0.011	0.963 ± 0.066
UniProt Q9H2H8|B8ZZ77|Q9H2H8-2	1.04 ± 0.038	1.04 ± 0.032	1.04 ± 0.017	0.998 ± 0.031	1.02 ± 0.018	1.03 ± 0.038
UniProt Q99571|Q99571-2|F6SFZ6	0.986 ± 0.019	0.959 ± 0.019	0.971 ± 0.019	1.014 ± 0.0026	1.012 ± 0.0075	1.01 ± 0.039
UTP18 (UniProt Q9Y5J1)	1.05 ± 0.029	1.07 ± 0.048	1.1 ± 0.044	1.23 ± 0.028	1.28 ± 0.062	1.36 ± 0.05
RBM27 (UniProt Q9P2N5)	1.04 ± 0.021	1.15 ± 0.062	1.13 ± 0.05	1.24 ± 0.12	1.25 ± 0.11	1.34 ± 0.16
UniProt Q9UMZ2|Q9UMZ2-5|Q9UMZ2-9	1.02 ± 0.035	1.05 ± 0.064	1.03 ± 0.031	0.978 ± 0.035	0.955 ± 0.021	0.981 ± 0.037
CCDC124 (UniProt Q96CT7)	1.13 ± 0.037	1.29 ± 0.15	1.35 ± 0.058	1.58 ± 0.12	1.86 ± 0.17	2.16 ± 0.25
POLR3F (UniProt Q9H1D9)	0.959 ± 0.035	0.97 ± 0.08	0.962 ± 0.042	1.04 ± 0.062	1.03 ± 0.077	1.02 ± 0.087
UniProt Q9P2R7|Q9P2R7-2	0.9771 ± 0.0078	0.943 ± 0.027	0.938 ± 0.011	0.977 ± 0.032	0.958 ± 0.012	0.969 ± 0.049
PNKP (UniProt Q96T60)	1.02 ± 0.041	1.02 ± 0.054	1.1 ± 0.071	1.18 ± 0.021	1.23 ± 0.047	1.22 ± 0.079
GRWD1 (UniProt Q9BQ67)	1.09 ± 0.064	1.01 ± 0.089	1.11 ± 0.068	1.05 ± 0.043	1.11 ± 0.073	1.04 ± 0.045
UniProt Q9Y5V3|Q9Y5V3-2	1 ± 0.08	1 ± 0.059	0.937 ± 0.08	0.869 ± 0.077	0.81 ± 0.027	0.858 ± 0.048
UniProt Q96L91|Q96L91-2|Q96L91-3|Q96L91-5	1.03 ± 0.036	1.09 ± 0.038	1.05 ± 0.028	1.05 ± 0.061	1.03 ± 0.057	1.1 ± 0.084
